Test results from PubChem BioAssay.

Assay: probe aCHRDL2 binding to arrayed compounds – biochemical, biotinylated probe, 635/667 nm fluorescence, primary screen (AID 1100)
Settings: small-molecule microarray, higher = more signal

Row | Structure (SMILES) | composite z-score
1 | Cc1ccc(S[C@]2(C(=O)NCCN3CCOCC3)CC(=O)N(Cc3ccccc3Cl)[C@@H]2c2ccc(CO)cc2)cc1 | 0.841
2 | C[C@@]1([C@@H](NC(=O)c2ccccc2)c2ccc(-c3ccccc3)cc2)C[C@H]1C1CCCCC1 | 1.26
3 | COc1ccc(COC2OC[C@]3(C)[C@H]4C5=C(CN3C(=O)OC(C)(C)C)[C@H](C)C(CO)C(CO)C5CC[C@@H]24)cc1 (some centres not stated) | 0.983
4 | C=C(/C(=C/C[C@@H](OC(C)=O)c1ccc(OCCO)cc1)c1cnc2ccccc2c1)C(C)C | 0.0459
5 | C=CCOC(=O)[C@@H]1[C@H]2C(=O)O[C@H](c3ccccc3)[C@H](c3ccccc3)N2[C@H](c2ccc(OCCOC(=O)[C@@H]3C[C@@H]4C(=O)N[C@@H](Cc5ccccc5)C(=O)N4[C@@H]3c3ccc(O)cc3)cc2)[C@@]12C(=O)Nc1ccc(I)cc12 | -0.35
6 | CCCCCC1=C2CNC(CCC)(C(=O)OC)C=C2C(C)C1=O (configuration not stated) | 0.952
7 | C=C(C)C1C(=C)CN([C@H](CO)c2ccccc2)C1=O (some centres not stated) | 0.22
8 | O=C1C2C=CC(C(O)c3ccc(F)cc3)N(Nc3ccccc3F)C2C(=O)N1c1ccccc1 (configuration not stated) | 0.996
9 | CCOc1cc(C(O)C2C=CC3C(=O)N(c4ccccc4)C(=O)C3N2Nc2ccccc2)ccc1O (configuration not stated) | 0.834
10 | CCCCCN1CC=CC23O[C@@H]4/C=C\CCCOC(=O)C4[C@H]2C(=O)N(C(CO)C(C)C)[C@@H]3C1=O (some centres not stated) | -0.0212
11 | CC(CO)N1C(=O)[C@@H]2C3C(=O)OCCC/C=C\[C@H]3OC23C=CCN(c2ccc4ccccc4c2)C(=O)[C@@H]13 (some centres not stated) | 0.128
12 | COCCCNC(=O)C1N=C(c2ccc(OCCCO)cc2)N(c2ccccc2)O1 (configuration not stated) | 0.203
